Assay results published in PubChem BioAssay (Tox21).
Results filed as inconclusive are left out. Where a call stands in place of a potency, no number is given. A number with no mark means an inactive call. The source made the active and inactive calls. Calls follow the shape of the dose curve; as a rule, active = well fitted cell-killing curve with a large enough effect in the repeat runs; inconclusive = weak or mixed curves, or effect the other way; inactive = flat fitted curve, though single readings scatter.

Test: Nuclear factor erythroid 2-related factor 2/antioxidant responsive element (Nrf2/ARE) small molecule agonists: qHTS cell viability counter screen in human keratinocytes (AID 1919968); also: nearly all actives have a fitted effect of over 55% in size
Settings: KeratinoSens HaCaT ARE cells viability, CellTiter-Fluor, 24 h; series mostly up to 92.4 µM
Outline: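 Seed 1,500 KeratinoSens cells per well, then incubate 5 h at 37 C/5% CO2. Add compounds in DMSO and incubate 23 h. Add CellTiter-Fluor, wait 1 h and read fluorescence.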

SMILES | Potency | activity change, negative = cytotoxicity
CC(C)NCCCC1(C(N)=O)c2ccccc2-c2ccccc21 | inactive | –
CC(C(=O)O)c1cccc(Oc2ccccc2)c1 (stereo not given) | inactive | –
CC(C)=CCC[C@@](C)(O)[C@H]1CC=C(C)CC1 | inactive | –
O=C(O)C[C@H](O)C[C@H](O)/C=C/c1c(C2CC2)nc2ccccc2c1-c1ccc(F)cc1 | – | -15.1% [at 19 µM]
O=P(O)(O)OCC(O)CO (stereo not given) | inactive | –
COC(=O)[C@H]1[C@H]2C[C@@H]3c4[nH]c5cc(OC)ccc5c4CCN3C[C@H]2C[C@@H](OC(=O)COc2ccc(OC)cc2)[C@@H]1OC | inactive | –
Cc1ccc2c(Cl)cc(Cl)c(O)c2n1 | inactive | –
CCC(=O)OC(=O)CC | inactive | –
O=C1c2ccccc2C(=O)N1CO | inactive | –
C[N+]12CCC(CC1)C(OC(=O)C(O)(c1ccccc1)c1ccccc1)C2 (stereo not given) | inactive | –
Cc1cccc([N+](=O)[O-])c1C(=O)O | inactive | –
Nc1nc2c(ncn2COCCO)c(=O)[nH]1 | inactive | –
C[N+]1(CC2COC(c3ccccc3)(c3ccccc3)O2)CCCCC1 (stereo not given) | – | -0.244% [at 19 µM]
Cc1ncc(CO)c(C=O)c1O | inactive | –
CC(C)c1ccc(C#N)cc1 | inactive | –
CN(C)CCN1CCOCC1 | inactive | –
CCOC(=O)[C@H](C)O | inactive | –
CO[C@@]1(NC(=O)CSCC#N)C(=O)N2C(C(=O)O)=C(CSc3nnnn3C)CS[C@@H]21 | inactive | –
O=C(Nc1ccccc1)Nc1ccccc1 | inactive | –
O=C(O)c1ccc[n+]([O-])c1 | inactive | –

SMILES | Potency | activity change, negative = cytotoxicity
NC(Cc1ccc(Cl)cc1)C(=O)O (stereo not given) | – | -10.3% [at 0.349 µM]
CCCCCCCCCCc1ccccc1 | inactive | –
Cc1ccccc1N1C(=O)c2cc(S(N)(=O)=O)c(Cl)cc2NC1C (stereo not given) | inactive | –
NC1CCN(c2nc3c(cc2F)c(=O)c(C(=O)O)cn3-c2ccc(F)cc2F)C1 (stereo not given) | inactive | –
CCOc1cc([N+](=O)[O-])c(OCC)cc1N1CCOCC1 | inactive | –
CO[C@@H]1[C@H](OC(=O)/C=C/C=C/C=C/C=C/C(=O)O)CC[C@]2(CO2)[C@H]1[C@@]1(C)O[C@@H]1CC=C(C)C | inactive | –
CN1C(=O)OC(C)(C)C1=O | inactive | –
FC(F)(F)c1ccc(Cl)cc1Cl | inactive | –
O=C(CCC1CCN(Cc2ccccc2)CC1)c1ccc2c(c1)NCCCC2 | inactive | –
Cn1c(=O)[nH]c2ncn(C)c2c1=O | inactive | –
Nc1nc(Cl)nc2c1ncn2[C@@H]1O[C@H](CO)[C@@H](O)[C@@H]1F | inactive | –
CC(C)(C)C1=CC(=O)C(C(C)(C)C)=CC1=O | inactive | –
Cc1c(C(=O)NCCO)[n+](=O)c2ccccc2n1[O-] | inactive | –
C=CC(C)(CCC=C(C)C)OC(=O)C(C)C (stereo not given) | inactive | –
CN1Cc2cc(C(=O)N3CCC(C4CCNCC4)CC3)ccc2N[C@@H](CC(=O)O)C1=O | inactive | –
[O-][n+]1cccc(CO)c1 | inactive | –
Cc1cc(C(=O)O)ccc1[N+](=O)[O-] | inactive | –
CC(C)=CCC/C(C)=C/C=N/O | inactive | –
CC(=O)c1c(C)cc(C(C)(C)C)cc1C | inactive | –
O=S1(=O)c2cccc3cccc(c23)N1CCCN1CCN(c2ccc(F)cc2)CC1 | inactive | –
